High-throughput results: PubChem BioAssay, Broad Institute
AF4-AF9 inh: inhibitors of AF4 peptide binding to AF9, primary screen, biochemical, AlphaScreen, biotin-AF4 peptide, FLAG-AF9, single point | Protein AF-9 (Homo sapiens), P42568 | inhibition, % at 10 µM | actives 0.47% (n = 350,000);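 active = every replicate reaching a set inhibition limit, whatever the replicate mean, cut at about 25% in these data; inconclusive = mean inhibition reaches that limit but some replicates miss it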;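 also: 0% = plate neutral control median and 100% = total signal loss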
RAD52 anneal inh: RAD52 DNA annealing inhibitors, primary screen, biochemical, FRET, single point, set 2; DNA repair protein RAD52 homolog (Homo sapiens), P43351; recombinant RAD52 DNA annealing, FRET fluorescence; inhibition, % at 18.7 µM; actives 0.46% (n = 360,000);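 active = every replicate showing at least 50% inhibition; inconclusive = mean inhibition at least 50% but not in every replicate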
GSIS activator: GLuc luminescence reporter in INS-1E cells, primary screen for activators of glucose-dependent secretion of insulin. actives 0.61% (n = 370,000). INS-1E GLuc reporter insulin secretion, 2-3 h. activation, % at 16.6 µM. AID 743287, 2014;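 active = lowest replicate activation of at least 40%, so every replicate reaches that level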;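 also: 0% = median of neutral control wells and 100% = median of IBMX positive control wells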
RAD54 branch: inhibitors of human RAD54 branch migration, primary screen, biochemical, fluorescence, single point; DNA repair and recombination protein RAD54-like (Homo sapiens), Q92698; RAD54 Holliday junction branch migration, FAM/BHQ fluorescence; inhibition, % at 10.4 µM; actives 0.14% (n = 360,000); AID 602329, 2012;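 active = mean normalized replicate activity at least 40 and at least half of replicates scoring 40 or more; inconclusive = only one of the two criteria met; inactive = mean below 40 and under half of replicates reaching 40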;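 also: 0% = median of neutral control wells and 100% = median of positive control wells; inhibitors cause a drop in the FAM fluorescence signal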
DENV2 CPE rescue: inhibitors of DENV2 cytopathic effect, primary screen, cell-based, plate reader, single concentration; DENV2-infected cells, cytopathic effect rescue; CPE inhibition, % at 9.99 µM; actives 1.7% (n = 350,000); AID 651640, 2012; in the data active = CPE inhibition above about 20%, passing the limit was not always enough; inconclusive = no clear call, values can overlap the other calls; tested in BHK-21 cells;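 also: 0% = median of neutral control wells and 100% = median of positive control wells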
An asterisk follows results filed as active. The list is not random: actives were taken first. Their share in the collection is about 3.1%.

For CS(=O)(=O)Nc1ccc2c(c1)[C@H]1C[C@H](CC(=O)O)O[C@@H](CO)[C@H]1O2 the results were AF4-AF9 inh -2.5, RAD52 anneal inh -9.4, GSIS activator 0.3 and DENV2 CPE rescue 24.9*.
For CN(C)C(=O)C[C@H]1CC[C@H]2[C@H](COc3ccc(NC(=O)C4CCC4)cc3C(=O)N2C)O1 the results were AF4-AF9 inh -4.3, RAD52 anneal inh -6.4, GSIS activator -3.8 and DENV2 CPE rescue 0.6.
For C[C@@H]1CN([C@H](C)CO)C(=O)c2cc(N(C)C)ccc2O[C@@H](C)CCCCO[C@@H]1CN(C)C(=O)CCC(F)(F)F the results were AF4-AF9 inh -3.7, RAD52 anneal inh -141.2, GSIS activator -4.2, RAD54 branch -13.0 and DENV2 CPE rescue 105.6*.
`COc1ccc(NC(=O)N(C)C[C@H]2OCCCC[C@@H](C)Oc3ccc(NC(=O)c4ccncc4)cc3C(=O)N([C@H](C)CO)C[C@H]2C)cc1` gave GSIS activator -0.5, RAD54 branch -14.5 and DENV2 CPE rescue 13.8.
`CN(C)c1ccc2c(c1)[C@@H]1C[C@@H](CC(=O)NCCN3CCCCC3)O[C@H](CO)[C@@H]1O2` gave AF4-AF9 inh 17.4, RAD52 anneal inh 31.6, GSIS activator 23.0, RAD54 branch 55.3* and DENV2 CPE rescue -2.7.
`CN(C)C(=O)C[C@@H]1C[C@@H]2c3cc(NC(=O)C4CCC4)ccc3O[C@@H]2[C@@H](CO)O1` gave AF4-AF9 inh -0.7, RAD52 anneal inh -5.6, GSIS activator 1.1, RAD54 branch 2.1 and DENV2 CPE rescue 6.5.
C[C@@H]1CN([C@@H](C)CO)C(=O)c2cc(NC(=O)c3ccncc3)ccc2O[C@@H]1CN(C)C(=O)Nc1ccc(F)cc1 was read as AF4-AF9 inh -0.9, RAD52 anneal inh -4.5, GSIS activator 0.6, RAD54 branch 18.6 and DENV2 CPE rescue -1.0.
C[C@@H]1CCCCO[C@@H](CN(C)C(=O)CCC(F)(F)F)[C@H](C)CN([C@H](C)CO)C(=O)c2cc(N(C)C)ccc2O1 was read as GSIS activator -0.5.
`CN(C)CCCN1C(=O)[C@@]2(Cc3ccccc31)c1ccccc1C(=O)N(Cc1ccccc1C(F)(F)F)[C@H]2c1ccc(CO)cc1` gave AF4-AF9 inh -14.3, RAD52 anneal inh -14.1, RAD54 branch -4.5 and DENV2 CPE rescue -2.5.
Screening O=C(Cc1ccncc1)Nc1ccc2c(c1)[C@H]1C[C@H](CC(=O)N3CCc4ccccc4C3)O[C@H](CO)[C@H]1O2 returned AF4-AF9 inh 25.2*, RAD52 anneal inh -3.7, GSIS activator 5.1, RAD54 branch 8.9 and DENV2 CPE rescue 3.0.
C[C@H]1CN(C)C(=O)c2cc(N)ccc2O[C@@H]1CN(C)C(=O)OC(C)(C)C was read as GSIS activator 3.0.
`O=C(C[C@@H]1C[C@@H]2c3cc(NC(=O)Cc4ccncc4)ccc3O[C@@H]2[C@@H](CO)O1)NCCN1CCCCC1` gave AF4-AF9 inh -4.9, RAD52 anneal inh 47.3, GSIS activator -4.6, RAD54 branch -2.6 and DENV2 CPE rescue 77.1*.
Screening CN(C)c1ccc2c(c1)[C@@H]1C[C@H](CC(=O)NCCN3CCCCC3)O[C@H](CO)[C@@H]1O2 returned AF4-AF9 inh 12.3, RAD52 anneal inh 40.4, GSIS activator 17.3, RAD54 branch inconclusive and DENV2 CPE rescue 6.4.
`O=C(O)C[C@H]1C[C@@H]2c3cc(NC(=O)Cc4ccncc4)ccc3O[C@@H]2[C@@H](CO)O1` gave AF4-AF9 inh -1.3, RAD52 anneal inh 0.5, GSIS activator 2.1, RAD54 branch 0.8 and DENV2 CPE rescue 89.8*.
`C[C@@H]1CCCCO[C@H](CN(C)C(=O)Nc2ccc(C(F)(F)F)cc2)[C@@H](C)CN([C@@H](C)CO)C(=O)c2cc(NC(=O)c3ccncc3)ccc2O1` gave AF4-AF9 inh -0.8, RAD52 anneal inh -2.1, GSIS activator 18.2, RAD54 branch -2.0 and DENV2 CPE rescue 2.4.
COCCCN1C(=O)[C@@]2(Cc3ccccc31)c1ccccc1C(=O)N(Cc1ccccc1)[C@H]2c1ccc(CO)cc1 was read as AF4-AF9 inh -3.9, RAD52 anneal inh 6.5, RAD54 branch 7.3 and DENV2 CPE rescue 23.3*.
